From PubChem BioAssay AID1745853 (National Center for Advancing Translational Sciences (NCATS), 2022)
The whole screen tested about 25,000 compounds, of which about 970 (3.9%) were called active. Inconclusive results (about 8%) are left out. No rule for the calls is given here. What follows is part of a selection rich in actives, with near analogues and random picks from the rest.

Assays:
Test in all cases: Primary Screen for Target Class Profiling of Small Molecule Inhibitors of Methyltransferases
[1] = target: Catechol O-methyltransferase (Homo sapiens) (UniProt P21964); conditions: purified enzyme, MTase-Glo SAH luminescence; activity change, negative = inhibition: at 40 µM, stronger effect = lower value; outcome: 40 uM
Procedure, shortened: (§1)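 Each enzyme was reacted with SAM and its substrate, with compounds tested once at 40 uM; SAH formed was read by MTase-Glo luminescence.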

[2] = target: Glycine N-methyltransferase (Homo sapiens) (UniProt Q14749); conditions: purified enzyme, MTase-Glo SAH luminescence; measured here: GNMT inhibition; at 40 µM; stronger effect = lower value
Procedure, shortened: as §1

[3] = target: Guanidinoacetate N-methyltransferase (Homo sapiens) (UniProt Q14353); conditions: purified enzyme, MTase-Glo SAH luminescence; measured here: GAMT inhibition; at 40 µM; stronger effect = lower value
Procedure, shortened: as §1

[4] = target: Histamine N-methyltransferase (Homo sapiens) (UniProt P50135); conditions: purified enzyme, MTase-Glo SAH luminescence; measured here: HNMT inhibition; at 40 µM; stronger effect = lower value
Procedure, shortened: as §1

[5] = target: Nicotinamide N-methyltransferase (Homo sapiens) (UniProt P40261); conditions: purified enzyme, MTase-Glo SAH luminescence; measured here: NNMT inhibition; at 40 µM; stronger effect = lower value
Procedure, shortened: as §1

[6] = target: Phenylethanolamine N-methyltransferase (Homo sapiens) (UniProt P11086); conditions: purified enzyme, MTase-Glo SAH luminescence; measured here: PNMT inhibition; at 40 µM; stronger effect = lower value
Procedure, shortened: as §1
% is scaled to controls: 0 for no effect and ±100 for the full control effect.

Glycine N-methyltransferase (Homo sapiens), sequence (Q14749 whole entry, looked up): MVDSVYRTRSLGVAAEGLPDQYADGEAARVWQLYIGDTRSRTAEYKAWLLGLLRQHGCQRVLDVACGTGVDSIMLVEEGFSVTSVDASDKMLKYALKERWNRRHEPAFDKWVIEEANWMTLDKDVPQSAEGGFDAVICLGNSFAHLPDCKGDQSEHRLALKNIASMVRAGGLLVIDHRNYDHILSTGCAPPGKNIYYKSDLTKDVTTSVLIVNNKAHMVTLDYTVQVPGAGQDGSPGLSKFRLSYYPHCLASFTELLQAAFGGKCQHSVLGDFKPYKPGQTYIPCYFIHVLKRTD
Nicotinamide N-methyltransferase (Homo sapiens), sequence (P40261 whole entry, looked up): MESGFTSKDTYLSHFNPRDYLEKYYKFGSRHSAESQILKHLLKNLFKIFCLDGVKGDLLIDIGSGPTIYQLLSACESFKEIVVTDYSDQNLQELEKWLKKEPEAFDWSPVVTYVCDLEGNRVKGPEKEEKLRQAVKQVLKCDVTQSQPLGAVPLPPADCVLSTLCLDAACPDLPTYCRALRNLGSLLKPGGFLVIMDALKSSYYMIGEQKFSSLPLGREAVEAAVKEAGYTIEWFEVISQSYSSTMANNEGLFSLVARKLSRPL
Catechol O-methyltransferase (Homo sapiens), sequence (P21964 whole entry, looked up): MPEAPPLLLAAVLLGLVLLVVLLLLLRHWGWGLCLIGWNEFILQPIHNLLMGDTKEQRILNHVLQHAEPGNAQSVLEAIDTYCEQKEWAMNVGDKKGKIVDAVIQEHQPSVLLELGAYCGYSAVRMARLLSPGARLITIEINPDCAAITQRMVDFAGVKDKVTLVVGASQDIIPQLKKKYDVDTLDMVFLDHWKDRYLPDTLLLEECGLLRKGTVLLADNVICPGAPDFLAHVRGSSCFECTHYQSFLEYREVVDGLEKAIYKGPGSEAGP
Histamine N-methyltransferase (Homo sapiens), sequence (P50135 whole entry, looked up): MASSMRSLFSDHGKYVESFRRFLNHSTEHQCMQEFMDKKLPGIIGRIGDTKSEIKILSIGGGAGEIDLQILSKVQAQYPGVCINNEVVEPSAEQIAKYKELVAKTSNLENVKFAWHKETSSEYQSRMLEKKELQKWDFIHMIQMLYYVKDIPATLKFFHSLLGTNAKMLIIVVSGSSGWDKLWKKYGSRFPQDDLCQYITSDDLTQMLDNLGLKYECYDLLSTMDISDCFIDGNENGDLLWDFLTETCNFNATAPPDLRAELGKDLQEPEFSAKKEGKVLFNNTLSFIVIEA
Phenylethanolamine N-methyltransferase (Homo sapiens), sequence (P11086 whole entry, looked up): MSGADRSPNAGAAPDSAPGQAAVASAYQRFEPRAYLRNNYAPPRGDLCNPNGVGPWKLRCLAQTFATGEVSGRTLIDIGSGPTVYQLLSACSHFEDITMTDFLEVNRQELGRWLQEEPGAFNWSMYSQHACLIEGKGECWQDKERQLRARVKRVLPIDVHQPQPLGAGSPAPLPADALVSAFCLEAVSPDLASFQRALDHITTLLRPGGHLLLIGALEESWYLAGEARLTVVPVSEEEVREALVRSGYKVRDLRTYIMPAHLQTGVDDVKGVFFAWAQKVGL

Compound | activity change, negative = inhibition [1] | activity change, negative = inhibition [2] [%] | activity change, negative = inhibition [3] [%] | activity change, negative = inhibition [4] [%] | activity change, negative = inhibition [5] [%] | activity change, negative = inhibition [6] [%]
O=C(O)C1=NOC2CN([S+](=O)([O-])c3cc(C(F)(F)F)cc(C(F)(F)F)c3)CC12 (centres undefined) | 0.473% (inactive) | 0.245 | -0.074 | 1.51 | -7.33 | -0.67
COc1ccccc1NC(=O)CSc1nnc2[nH]c(=O)c(C(C)(C)C)nn12 | 9.13% (inactive) | 7.62 | 0 | 5.75 | -0.804 | -8.39
CCOc1ccc(NC(=O)N2Cc3c(sc4c3CCCC4)-n3cccc3C2c2ccc(C)cc2)cc1 (centres undefined) | -4.77% (inactive) | -7.14 | -5.05 | -0.466 | -12.8 | -3.68
CC(C)CCNC(=O)c1ccc2c(=O)nc3c(-c4ccc(Cl)cc4)n[nH]n3c2c1 | -1.51% (inactive) | -1.88 | 4.17 | -4.65 | 0.687 | -0.404
CC1(C)CCC(C)(C)c2cc3c(cc21)Sc1ccccc1N=C3c1ccc(C(=O)O)cc1 | 9.33% (inactive) | 1.76 | 4.41 | 11.6 | -26.9 | 3.91
FC(F)(F)c1cccc(C2=NOC3(CCCN(CC4CCCCC4)C3)C2)c1 (centres undefined) | -1.26% (inactive) | -2.05 | 2.98 | 1.38 | -6.62 | 6.26
Cc1cnc(-c2ccccc2)n1CCNC(=O)CCC1CCCC1 | -2.65% (inactive) | -4.13 | -6.61 | -3.82 | -12.7 | -3.43
NC(=O)c1cnc(NCCc2ccc(O)c(Cl)c2)nc1NCc1ccccc1 | -21.7% (active) | -31.8 | -12.1 | -36 | -88.5 | -23.4
C=Cc1ccc(Cn2nc3n(CC(C)C)c(=O)c4ccc(C(=O)NC(C)CC)cc4n3c2=O)cc1 (centres undefined) | 2.79% (inactive) | 4.48 | 0 | 10.7 | -0.533 | 5.38
